# Shown are actives, neighbours in structure and some others; about 4.8% of the full set was active somewhere.
# hcDAF12 agonist: H. contortus DAF-12 nuclear receptor activators, primary screen, cell-based, luminescence, HEK293, lit1-tk-luc reporter; HEK293 hcDAF-12 lit1-tk-luc reporter; 0% DMSO, 100% Δ7-dafachronic acid; AID 652067, 2013; actives 1.4% (n = 370,000); activation, % at 6.8 µM;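 active means activation above the mean of all tested compounds plus 3 SD, cut at about 5.5% in these data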;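 further: 100% = response to 3 µM Δ7-dafachronic acid high control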
# SMARCA2 act: SMARCA2 (BRM) function activators, primary screen, cell-based, luminescence, high throughput; activation, % at 9.1 µM; actives 1% (n = 370,000); MG213 cells, MMTV-luciferase reporter, dexamethasone, overnight; in the data active means activation above about 7.8%;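 further: 0% = vehicle wells and 100% = reference activator wells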
# DAX1 inh-1: DAX1 (NR0B1) inhibitors, primary screen, cell-based, HEK293, Gal4-DAX1, luciferase luminescence | AID 504766, 2011 | Nuclear receptor subfamily 0 group B member 1 (Homo sapiens), P51843 | HEK293 Gal4-DAX1 luciferase reporter | inhibition, % at 6.75 µM | actives 0.99% (n = 340,000);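 active means inhibition above the mean over all tested compounds plus 3 SD, cut at about 4.2% in these data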;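 further: 0% = DAX1-transfected cells with DMSO and 100% = empty-vector control cells with DMSO; inhibition shows as a rise in luminescence from relieved DAX1 repression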
# ssDAF-12 act: S. stercoralis DAF-12 nuclear receptor activators, primary screen, cell-based, luminescence, HEK293, GRIP1 co-expression, lit1-tk-luc; actives 1% (n = 370,000); HEK293 ssDAF-12/GRIP1 lit1-tk-luc reporter; % of 3 µM dafachronic acid response; Nuclear hormone receptor DAF-12 (Strongyloides stercoralis); activation, % at 6.8 µM;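 active means activation above the mean over all tested compounds plus 3 SD, cut at about 0.9% in these data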;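 further: 0% = DMSO-only wells and 100% = 3 µM delta7-dafachronic acid wells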
# hgDAF12 agonist: H. glycines DAF-12 receptor agonists, primary screen, cell-based, luminescence, HEK293, GAL4 fusion, UAS-luciferase; activation, % at 6.8 µM; actives 1.8% (n = 370,000); Nuclear hormone receptor DAF-12 (Heterodera glycines), GAL4 fusion; AID 687014, 2013; HEK293 GAL4-hgDAF12 UAS-luciferase reporter, agonist luminescence; normalized to butyrate control;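 active means activation above a cutoff set at the mean of all screened compounds plus 3 SD, cut at about 10% in these data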;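 further: 0% = DMSO wells and 100% = sodium butyrate wells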
# DAX1 inh-2: DAX1 (NR0B1) inhibitors on StAR promoter, primary screen, cell-based, luminescence, SF-1 (NR5A1), full-length DAX-1. HEK293T StAR-luciferase reporter, SF-1/DAX-1 repression relief. inhibition, % at 6.8 µM. actives 1.1% (n = 370,000). AID 652010, 2013;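 active means inhibition above the mean over all tested compounds plus 3 SD, cut at about 3.6% in these data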;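 further: 0% = DAX-1 cells with DMSO and 100% = cells lacking DAX-1 with DMSO; higher inhibition means more luminescence from relief of DAX-1 repression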
# LXRb hcDAF ctr: LXR agonists, Gal4 luciferase reporter, confirmation, counter-screen for hcDAF-12 agonist project, cell-based, luminescence, HEK293, H. contortus campaign; shares compounds with hcDAF12 agonist; activation, % at 6.8 µM; 3,400 tested, under 10 active; HEK293 Gal4-LXR tk-luc reporter, 24 h; normalized: DMSO 0%, positive control 100%;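 active means mean percent activation of the reporter above a cutoff set as the average over tested compounds plus their standard deviation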
# Target sequence (P55055 whole entry, looked up, the tested form may be a part): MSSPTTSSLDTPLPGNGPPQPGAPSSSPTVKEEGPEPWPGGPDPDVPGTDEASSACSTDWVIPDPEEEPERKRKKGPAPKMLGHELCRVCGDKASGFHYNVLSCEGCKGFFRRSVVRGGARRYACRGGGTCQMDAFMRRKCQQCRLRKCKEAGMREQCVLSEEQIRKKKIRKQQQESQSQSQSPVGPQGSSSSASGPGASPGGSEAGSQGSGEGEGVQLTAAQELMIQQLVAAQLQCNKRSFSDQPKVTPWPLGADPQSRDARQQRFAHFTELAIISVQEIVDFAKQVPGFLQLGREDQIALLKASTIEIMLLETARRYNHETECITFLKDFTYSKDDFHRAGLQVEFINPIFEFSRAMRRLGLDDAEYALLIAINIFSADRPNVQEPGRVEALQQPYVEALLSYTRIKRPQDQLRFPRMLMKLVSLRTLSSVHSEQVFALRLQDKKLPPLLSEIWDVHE
# hcDAF12 ag: H. contortus DAF-12 receptor agonists, confirmation, cell-based, luminescence, HEK293, lit1-tk-luc, triplicate; shares compounds with hcDAF12 agonist; HEK293 hcDAF-12 lit1-tk-luc reporter; % of Δ7-dafachronic acid response; activation, % at 6.8 µM; actives 61% (n = 3,400); AID 743032, 2013;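 active means mean activation across triplicate tests above the threshold derived from the earlier primary screen, cut at about 5.5% in these data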;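 further: 0% = DMSO only wells and 100% = 3 µM Δ7-dafachronic acid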
# hgDAF12 ag: H. glycines DAF-12 receptor agonists, confirmation, cell-based, luminescence, HEK293, GAL4-LBD fusion; shares compounds with hgDAF12 agonist; HEK293 GAL4-hgDAF12 luciferase reporter, agonist mode; percent of butyrate response; activation, % at 6.8 µM; actives 80% (n = 3,300); AID 743050, 2013;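 active means mean activation over triplicate wells above the hit cutoff derived from the earlier primary screen, cut at about 11% in these data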;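 further: 0% = DMSO low control and 100% = 2 mM sodium butyrate high control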
# LXRb DAF12 ctr: LXR agonists, Gal4 luciferase reporter, confirmation, counter-screen for hgDAF-12 agonist project, cell-based, luminescence, HEK293, H. glycines campaign. shares compounds with hgDAF12 agonist. 24 h. activation, % at 6.8 µM. 3,300 tested, under 10 active. AID 743051, 2013;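 active means mean activation of the triplicate above a set limit carried over from the primary screen, none filed active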
# * hit, by the source's call; . = not tested or not shown.
SMILES,hcDAF12 agonist,SMARCA2 act,DAX1 inh-1,ssDAF-12 act,hgDAF12 agonist,DAX1 inh-2,LXRb hcDAF ctr,hcDAF12 ag,hgDAF12 ag,LXRb DAF12 ctr
CCc1cccc(NC(=O)c2cnn(-c3ccccc3)c2C)c1,7.9*,3,4,0,19*,3,1,4,16*,1
CCN1CCCC1CNC(=O)c1cc2c(-c3cccc(OC)c3)nn(C)c2s1 (stereo not given),4,4,0,1,2,1,.,.,.,.
CC(C)(C)C(=O)OC12CCCN(C1)/C(=C/c1ccc(Cl)cc1)C2 (stereo not given),2,-5,.,-1,-1,1,.,.,.,.
Cc1ccc(S(=O)(=O)N2CCC(C(=O)OCC(=O)N3CCCC3=O)CC2)cc1C,-3,-3,0,-1,0,0,.,.,.,.
Cc1c(C(=O)Nc2ccc(Br)cc2)cnn1C,11*,2,2,2.3*,15*,2,1,6.1*,13*,0
O=C(Nc1ccc2ccccc2c1)c1ccccc1F,14*,3,1,1.6*,19*,2,2,9.3*,23*,1
CSc1nc2ccc(NC(=O)c3ccc(=O)[nH]c3)cc2s1,0,-2,-2,-1,0,0,.,.,.,.
O=C(/C=C/c1ccccc1)c1c[nH]c2ccccc12,12*,6,4.3*,3.8*,20*,3,2,8.3*,19*,1
COc1ccc(CCN2C(=O)CC(C(N)=O)SC2=Nc2ccccc2)cc1OC (stereo not given),2,-1,0,-2,0,-1,.,.,.,.
Oc1ccc(F)cc1-c1cc(-c2ccc3c(c2)OCCO3)n[nH]1,8.1*,4,4.4*,1.3*,15*,3,1,4,20*,1
CC(=O)Nc1ccc(NC(=O)COC(=O)c2c(C)nn(-c3ccccc3)c2C)cc1,-2,-2,0,-1,3,-2,.,.,.,.
CCOC(=O)/C(=N\Nc1ncnc2ccccc12)c1ccc(C)cc1,19*,5,0,2.5*,21*,2,2,19*,20*,1
COC(=O)c1nn(-c2ccc(-c3ccccc3)cc2)cc1O,8.3*,-3,-3,1,14*,4,2,8.2*,18*,1
CC1=C(C(=O)N(C(C)C)C(C)C)CC(CC(=O)NCCCCc2ccccc2)C(=O)N1Cc1ccc(F)cc1 (stereo not given),-1,2,.,0,-2,-1,.,.,.,.
Cc1ccc(NC(=O)c2ccc(Cl)cc2Cl)cc1O,9.6*,0,7.7*,1.9*,17*,3,1,6.2*,15*,1
N/C(=N\OC(=O)C1CCCCC1)c1ccncc1,1,0,0,-1,1,1,.,.,.,.
Cc1ccccc1NC(=O)c1cc(S(=O)(=O)N2CCCCC2)ccc1N1CCOCC1,-1,-1,1,-2,-2,-1,.,.,.,.
COc1cc(SC)ccc1C(=O)Nc1ccc2c(c1)CCC2,17*,2,4,4.0*,22*,2,1,14*,22*,1
COC(=O)[C@H]1C[C@@]2(C)c3ccccc3N(S(=O)(=O)c3ccccc3)[C@H]2N1,3,-2,.,-1,-2,0,.,.,.,.
Cc1ccc(N2C(=O)c3ccccc3NC2(C(=O)O)c2ccccc2)cc1Cl (stereo not given),9.9*,2,4.8*,0,19*,2,0,3,12*,0
Cc1ccc(C2=Nc3ccccc3N=C(C(Cl)Cl)C2)cc1,17*,0,-1,2.8*,19*,3.8*,1,9.9*,.,.
Cc1cc(O)c(NC(=O)c2cccc([N+](=O)[O-])c2)cc1C,7.0*,4,4,2.5*,17*,1,0,9.2*,11*,0
Brc1ccccc1/C=N/Nc1ccc2ccccc2n1,11*,0,2,2.5*,25*,3,2,13*,22*,1
Cc1ccc(Nc2cc(C(=O)NCCCN3CCOCC3)c3ccccc3n2)cc1C,1,1,0,-1,4,2,.,.,.,.
CCCCn1c(CCCNC(=O)c2ccco2)nc2ccccc21,-2,-3,0,-1,-3,-1,.,.,.,.
SMILES,hcDAF12 agonist,SMARCA2 act,DAX1 inh-1,ssDAF-12 act,hgDAF12 agonist,DAX1 inh-2,LXRb hcDAF ctr,hcDAF12 ag,hgDAF12 ag,LXRb DAF12 ctr
CC(CN1C(C)CCCC1C)OC(=O)c1cccc(F)c1 (stereo not given),-2,-1,1,-1,0,0,.,.,.,.
CCOc1ccc(-n2c(=S)sc3c(=O)[nH]c(SCC(=O)C(C)(C)C)nc32)cc1,1,3,1,-1,-2,1,.,.,.,.
COc1ccc(C=NNC(=O)Cc2cc(=O)[nH][nH]2)c(OC)c1,2,-6,.,-1,-3,-1,.,.,.,.
CC(C)C(=O)N[C@H]1CCC2C3CC=C4C[C@@H](O)CC[C@]4(C)C3CC[C@@]21C (stereo not given in full),-1,-2,-1,-1,-2,-2,.,.,.,.
Cc1ccc(C)c(OCCC(=O)OCC(=O)Nc2cc(S(=O)(=O)N3CCOCC3)ccc2C)c1,-2,-3,1,-1,1,0,.,.,.,.
Cc1cc(C)n2nc(C(=O)NCc3ccccc3)cc2n1,-1,0,1,-2,2,0,.,.,.,.
CSc1ncccc1C(=O)Nc1cc(C)ccn1,0,2,0,-1,-1,0,.,.,.,.
